Test results as given in PubChem BioAssay (NCATS).
Results filed as inconclusive are left out. Where a call stands in place of a potency, no number is given. Calls of active or inactive are those of the source. The call rests on the fitted dose curve; in most records, active means well fitted inhibition curve with a large enough effect; inconclusive means small, poorly fitted or top-dose-only effect; inactive means no such curve, though single readings can be large or run the other way.

Biological target: Rap guanine nucleotide exchange factor 4 (Homo sapiens) (UniProt Q8WZA2)
Sequence (Q8WZA2 whole entry, looked up): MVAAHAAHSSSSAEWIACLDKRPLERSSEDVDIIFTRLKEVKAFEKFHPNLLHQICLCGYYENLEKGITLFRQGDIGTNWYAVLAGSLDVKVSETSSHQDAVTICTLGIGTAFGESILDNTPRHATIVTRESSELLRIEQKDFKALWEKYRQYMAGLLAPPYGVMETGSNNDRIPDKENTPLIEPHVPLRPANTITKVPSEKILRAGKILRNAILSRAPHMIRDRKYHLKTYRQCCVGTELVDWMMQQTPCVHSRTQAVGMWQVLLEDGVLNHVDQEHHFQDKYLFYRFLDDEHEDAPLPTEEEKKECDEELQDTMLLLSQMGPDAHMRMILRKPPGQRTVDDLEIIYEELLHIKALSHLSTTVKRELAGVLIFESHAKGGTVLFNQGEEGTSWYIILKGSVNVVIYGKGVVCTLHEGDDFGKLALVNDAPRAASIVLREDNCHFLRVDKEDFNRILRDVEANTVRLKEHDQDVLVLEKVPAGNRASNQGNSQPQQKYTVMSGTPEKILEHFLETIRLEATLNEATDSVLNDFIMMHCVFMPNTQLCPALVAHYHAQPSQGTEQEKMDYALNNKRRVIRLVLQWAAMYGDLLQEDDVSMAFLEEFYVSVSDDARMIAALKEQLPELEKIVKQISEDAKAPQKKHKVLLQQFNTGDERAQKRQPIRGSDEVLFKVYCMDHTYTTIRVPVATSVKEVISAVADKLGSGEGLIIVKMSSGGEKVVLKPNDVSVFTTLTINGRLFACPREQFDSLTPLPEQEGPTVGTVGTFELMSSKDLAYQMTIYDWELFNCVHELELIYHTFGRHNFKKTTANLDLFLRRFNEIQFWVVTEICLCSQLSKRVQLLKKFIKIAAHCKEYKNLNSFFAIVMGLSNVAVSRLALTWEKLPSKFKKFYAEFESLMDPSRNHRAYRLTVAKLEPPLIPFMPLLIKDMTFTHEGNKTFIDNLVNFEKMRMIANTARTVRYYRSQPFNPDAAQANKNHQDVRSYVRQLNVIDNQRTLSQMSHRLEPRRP
Assay: Confirmatory qHTS for antagonist of cAMP-regulated guanine nucleotide exchange factor 4 (EPAC2) (AID 1645885); further: nearly all actives have a fitted effect of over 25% in size
Conditions: EPAC2 Rap1B-BODIPY-GDP exchange fluorescence, biochemical; series mostly up to 12.7 µM
Potency means the concentration at half of the fitted maximal effect.

SMILES	Potency
CCOC(=O)C1CCCN(c2cc(=O)n(C3CCCCC3)c(=O)[nH]2)C1 (stereo not drawn)	inactive
Cc1cccc(C)c1OCC(=O)N(Cc1ccco1)Cc1ccco1	inactive
Cc1ccc(C)n1-c1c(C(=O)NCCC(C)C)sc2ncccc12	inactive
CN(C)c1ccc(/C=C/C=C/c2ccnc3ccccc23)cc1	inactive
Nc1ccn(C2C=CC(CO)O2)c(=O)n1 (stereo not drawn)	inactive
COc1ccccc1CNC(=O)CSc1ccc(-c2cccs2)nn1	inactive
COc1ccccc1N1CCN(c2ccc3c(c2)S(=O)(=O)c2cccc(C(=O)NCC4CC4)c2C3=O)CC1	inactive
O=C(NCCN1CCCC1)C(c1ccccc1)c1ccccc1	inactive
COc1cc2c3nnc(-c4ccccc4)c-3cn(Cc3ccc(F)cc3)c2cc1OC	inactive
O=C(/C=C/c1ccccc1)c1cc(Br)ccc(=O)c1O	inactive
COc1ccc(C(=O)NC2CCCc3ccccc32)c(OC)c1OC (stereo not drawn)	inactive
CCc1ccccc1NC(=O)CCC(=O)N1CCN(C(C)=O)CC1	inactive
O=C(C[n+]1cccc2cc(Cl)ccc21)c1ccc(Br)cc1	inactive
Cn1cccc1-c1cc(C(=O)N/N=C/c2ccc(F)cc2)[nH]n1	inactive
O=C(C[N+]12CN3CN(CN(C3)C1)C2)c1ccc(I)cc1	inactive
CC(C)CC1C(=O)N(Cc2cn(CCC3OCCCO3)nn2)CCS(=O)(=O)N1Cc1ccc(-c2ccc(F)cc2)cc1 (stereo not drawn)	inactive
O=C1C[C@H]2C=CCc3cccc(c32)CN1Cc1ccc(Cl)cc1	44.1 µM (active)
COC(=O)c1cn(C(=O)c2ccc(OC)cc2)c2ccccc12	inactive
